Data reported in publication PMC7862700, “An all-to-all approach to the identification of sequence-specific readers for epigenetic DNA modifications on cytosine”.

Key:
Test in all cases: DAPPL (digital affinity profiling via proximity ligation, sequencing); 10 mM Tris-HCl pH 7.5, 50 mM NaCl, 1 mM DTT, 4% glycerol, room temperature, 30 min; GST-TFs on glutathione beads, 16-mer random dsDNA library, 0.1% formaldehyde crosslink after washing; high values mean tight binding
FEV = target: T1, FEV (Homo sapiens, UniProt Q99581 1-238); settings: protein: recombinant; tags: N-terminal GST; dsDNA, one strand shown
T1 sequence: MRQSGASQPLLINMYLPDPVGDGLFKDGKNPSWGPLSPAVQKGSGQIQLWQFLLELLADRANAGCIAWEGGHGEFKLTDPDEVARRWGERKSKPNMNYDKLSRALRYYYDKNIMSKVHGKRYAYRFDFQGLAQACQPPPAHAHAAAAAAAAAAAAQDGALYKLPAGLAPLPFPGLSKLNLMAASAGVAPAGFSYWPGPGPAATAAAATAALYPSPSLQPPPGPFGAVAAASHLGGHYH
Method in brief: (§1)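 Beads coated with glutathione captured GST-fused human transcription factors that had been expressed in yeast, and the factors were then given DNA barcodes and pooled with a tag-only sample. The pools were incubated with 200 nmole of a random double-stranded 16-mer DNA library in Tris/NaCl/DTT/glycerol buffer for 30 min at room temperature, washed, crosslinked with 0.1% formaldehyde and proximity-ligated with BsaI/T4 ligase at 37 °C for 1 h. PCR amplification and Illumina NextSeq500 sequencing came last. Binding signal is each hexamer's read frequency for a factor divided by its frequency for the tag-only sample.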

ETV5 = ETV5 (Homo sapiens, UniProt P41161 1-510); settings: protein: recombinant; tags: N-terminal GST; dsDNA, one strand shown
Sequence of ETV5 (P41161 whole entry): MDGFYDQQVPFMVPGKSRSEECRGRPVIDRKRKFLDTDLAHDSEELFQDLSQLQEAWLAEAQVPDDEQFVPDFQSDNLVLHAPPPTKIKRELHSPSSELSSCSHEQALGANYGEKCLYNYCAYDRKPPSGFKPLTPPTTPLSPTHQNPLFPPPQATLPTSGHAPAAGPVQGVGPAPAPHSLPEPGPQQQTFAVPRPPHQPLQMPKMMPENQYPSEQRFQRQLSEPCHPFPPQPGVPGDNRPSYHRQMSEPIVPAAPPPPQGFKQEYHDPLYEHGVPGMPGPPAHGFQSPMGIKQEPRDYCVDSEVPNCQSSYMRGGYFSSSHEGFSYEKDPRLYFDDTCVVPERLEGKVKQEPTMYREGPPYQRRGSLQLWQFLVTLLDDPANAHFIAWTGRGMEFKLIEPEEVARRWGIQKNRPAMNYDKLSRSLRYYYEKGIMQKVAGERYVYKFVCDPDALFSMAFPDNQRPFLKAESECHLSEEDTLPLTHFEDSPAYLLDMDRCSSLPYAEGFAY
Method in brief: as §1

HSF1 = HSF1 (Homo sapiens, UniProt Q00613 1-529); settings: protein: recombinant; tags: N-terminal GST; chain copies: 3; dsDNA, one strand shown
Sequence of HSF1 (Q00613 whole entry): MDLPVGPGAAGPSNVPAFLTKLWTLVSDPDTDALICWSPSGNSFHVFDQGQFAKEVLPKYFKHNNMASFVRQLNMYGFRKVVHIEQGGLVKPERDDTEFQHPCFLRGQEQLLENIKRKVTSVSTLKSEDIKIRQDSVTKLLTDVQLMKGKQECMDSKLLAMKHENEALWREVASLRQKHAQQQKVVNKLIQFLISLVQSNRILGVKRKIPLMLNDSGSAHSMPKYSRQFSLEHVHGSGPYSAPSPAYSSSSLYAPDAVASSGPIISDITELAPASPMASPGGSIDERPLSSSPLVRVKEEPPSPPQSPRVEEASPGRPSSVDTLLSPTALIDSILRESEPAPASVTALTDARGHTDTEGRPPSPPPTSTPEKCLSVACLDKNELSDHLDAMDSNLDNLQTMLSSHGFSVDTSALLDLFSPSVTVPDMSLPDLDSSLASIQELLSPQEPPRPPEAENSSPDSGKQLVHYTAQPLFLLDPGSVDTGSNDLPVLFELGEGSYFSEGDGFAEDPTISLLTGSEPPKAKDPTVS
Method in brief: as §1

SPIC = target: T2, SPIC (Homo sapiens, UniProt Q8N5J4 1-248); settings: protein: recombinant; tags: N-terminal GST; dsDNA, one strand shown
T2 sequence: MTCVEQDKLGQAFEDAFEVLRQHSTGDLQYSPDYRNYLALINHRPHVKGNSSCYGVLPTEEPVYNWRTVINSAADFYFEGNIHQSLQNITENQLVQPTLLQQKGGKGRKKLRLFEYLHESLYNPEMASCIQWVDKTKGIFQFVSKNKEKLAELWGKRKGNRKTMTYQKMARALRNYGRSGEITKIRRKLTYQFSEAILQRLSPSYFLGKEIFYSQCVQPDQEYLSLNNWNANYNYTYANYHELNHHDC
Method in brief: as §1

ELF4 = ELF4 (Homo sapiens, UniProt Q99607 1-663); settings: protein: recombinant; tags: N-terminal GST; dsDNA, one strand shown
Sequence of ELF4 (Q99607 whole entry): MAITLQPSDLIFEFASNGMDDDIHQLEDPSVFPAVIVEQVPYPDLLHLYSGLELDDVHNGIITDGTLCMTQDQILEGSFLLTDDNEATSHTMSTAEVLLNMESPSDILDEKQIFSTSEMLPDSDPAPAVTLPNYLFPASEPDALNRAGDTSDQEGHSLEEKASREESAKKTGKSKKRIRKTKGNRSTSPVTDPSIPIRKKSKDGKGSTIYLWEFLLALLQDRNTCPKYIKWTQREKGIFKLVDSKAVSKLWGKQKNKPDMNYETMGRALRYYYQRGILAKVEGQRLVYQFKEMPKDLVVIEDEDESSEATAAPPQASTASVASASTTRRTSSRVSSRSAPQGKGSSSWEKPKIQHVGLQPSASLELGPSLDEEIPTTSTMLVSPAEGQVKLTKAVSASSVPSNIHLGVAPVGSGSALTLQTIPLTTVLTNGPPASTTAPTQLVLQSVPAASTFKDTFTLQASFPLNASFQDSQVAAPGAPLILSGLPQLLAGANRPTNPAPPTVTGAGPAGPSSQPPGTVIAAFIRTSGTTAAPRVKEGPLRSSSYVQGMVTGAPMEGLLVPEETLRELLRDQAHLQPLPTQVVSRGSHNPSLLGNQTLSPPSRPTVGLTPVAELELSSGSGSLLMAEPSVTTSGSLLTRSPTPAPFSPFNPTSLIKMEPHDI
Method in brief: as §1

ELK4 = target: T3, ELK4 (Homo sapiens, UniProt P28324-2 1-405); settings: protein: recombinant; tags: N-terminal GST; dsDNA, one strand shown
T3 sequence: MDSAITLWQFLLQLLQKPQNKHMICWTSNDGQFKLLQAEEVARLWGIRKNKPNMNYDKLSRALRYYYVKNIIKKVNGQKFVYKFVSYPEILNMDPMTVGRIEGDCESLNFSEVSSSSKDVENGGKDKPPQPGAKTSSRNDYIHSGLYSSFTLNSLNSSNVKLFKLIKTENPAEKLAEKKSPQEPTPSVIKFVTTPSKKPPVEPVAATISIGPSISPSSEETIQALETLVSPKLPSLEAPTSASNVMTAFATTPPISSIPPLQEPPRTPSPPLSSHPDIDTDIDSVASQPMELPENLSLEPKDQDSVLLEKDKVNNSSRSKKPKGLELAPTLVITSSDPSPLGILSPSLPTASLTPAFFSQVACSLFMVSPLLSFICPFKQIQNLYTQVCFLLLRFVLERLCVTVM
Method in brief: as §1

ETV2 = target: T4, ETV2 (Homo sapiens, UniProt O00321 1-342); settings: protein: recombinant; tags: N-terminal GST; dsDNA, one strand shown
T4 sequence: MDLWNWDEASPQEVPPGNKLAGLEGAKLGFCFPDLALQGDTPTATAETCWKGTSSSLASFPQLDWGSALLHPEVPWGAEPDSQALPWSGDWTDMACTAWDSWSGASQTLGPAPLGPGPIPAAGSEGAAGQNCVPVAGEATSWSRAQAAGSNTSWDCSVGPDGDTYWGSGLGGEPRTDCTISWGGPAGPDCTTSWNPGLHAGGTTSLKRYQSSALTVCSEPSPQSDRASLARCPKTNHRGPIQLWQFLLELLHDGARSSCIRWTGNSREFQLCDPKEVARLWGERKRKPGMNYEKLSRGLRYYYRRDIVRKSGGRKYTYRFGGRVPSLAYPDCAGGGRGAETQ
Method in brief: as §1

ELF3 = target: T5, ELF3 (Homo sapiens, UniProt P78545 1-371); settings: protein: recombinant; tags: N-terminal GST; dsDNA, one strand shown
T5 sequence: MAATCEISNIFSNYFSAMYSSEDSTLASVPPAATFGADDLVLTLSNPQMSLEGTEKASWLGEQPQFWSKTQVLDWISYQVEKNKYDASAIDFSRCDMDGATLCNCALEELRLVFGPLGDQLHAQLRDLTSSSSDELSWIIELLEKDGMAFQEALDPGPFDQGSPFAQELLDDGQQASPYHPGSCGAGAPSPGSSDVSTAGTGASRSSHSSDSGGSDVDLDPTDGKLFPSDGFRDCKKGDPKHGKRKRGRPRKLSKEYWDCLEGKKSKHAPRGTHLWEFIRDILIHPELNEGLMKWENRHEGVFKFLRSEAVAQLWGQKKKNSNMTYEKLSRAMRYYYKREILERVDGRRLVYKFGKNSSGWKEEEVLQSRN
Method in brief: as §1

CRX = CRX (Homo sapiens, UniProt O43186 1-299); settings: protein: recombinant; tags: N-terminal GST; dsDNA, one strand shown
Sequence of CRX (O43186 whole entry): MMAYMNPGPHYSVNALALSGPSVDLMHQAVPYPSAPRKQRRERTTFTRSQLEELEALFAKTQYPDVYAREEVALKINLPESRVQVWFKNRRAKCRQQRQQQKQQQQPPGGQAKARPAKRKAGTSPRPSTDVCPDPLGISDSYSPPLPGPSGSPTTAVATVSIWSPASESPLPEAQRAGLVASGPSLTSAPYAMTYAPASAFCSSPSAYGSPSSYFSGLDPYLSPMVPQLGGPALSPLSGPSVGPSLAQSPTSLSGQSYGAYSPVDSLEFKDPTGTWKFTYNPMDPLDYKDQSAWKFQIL
Method in brief: as §1

ETV1 = ETV1 (Homo sapiens, UniProt P50549 1-477); settings: protein: recombinant; tags: N-terminal GST; dsDNA, one strand shown
Sequence of ETV1 (P50549 whole entry): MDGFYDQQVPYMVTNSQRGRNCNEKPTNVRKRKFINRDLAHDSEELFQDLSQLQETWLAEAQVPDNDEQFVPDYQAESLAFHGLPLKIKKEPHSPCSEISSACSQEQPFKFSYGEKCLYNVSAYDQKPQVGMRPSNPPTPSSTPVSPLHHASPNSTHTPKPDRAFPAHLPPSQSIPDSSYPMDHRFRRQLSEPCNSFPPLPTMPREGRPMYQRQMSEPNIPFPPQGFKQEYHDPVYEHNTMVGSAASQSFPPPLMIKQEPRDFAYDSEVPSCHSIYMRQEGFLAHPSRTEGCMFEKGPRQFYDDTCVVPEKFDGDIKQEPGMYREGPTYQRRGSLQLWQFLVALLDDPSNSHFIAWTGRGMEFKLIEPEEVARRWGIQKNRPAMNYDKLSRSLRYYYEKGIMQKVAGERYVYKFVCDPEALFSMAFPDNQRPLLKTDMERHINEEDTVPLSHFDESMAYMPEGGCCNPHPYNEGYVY
Method in brief: as §1

ERF = target: T6, ERF (Homo sapiens, UniProt P50548 1-548); settings: protein: recombinant; tags: N-terminal GST; dsDNA, one strand shown
T6 sequence: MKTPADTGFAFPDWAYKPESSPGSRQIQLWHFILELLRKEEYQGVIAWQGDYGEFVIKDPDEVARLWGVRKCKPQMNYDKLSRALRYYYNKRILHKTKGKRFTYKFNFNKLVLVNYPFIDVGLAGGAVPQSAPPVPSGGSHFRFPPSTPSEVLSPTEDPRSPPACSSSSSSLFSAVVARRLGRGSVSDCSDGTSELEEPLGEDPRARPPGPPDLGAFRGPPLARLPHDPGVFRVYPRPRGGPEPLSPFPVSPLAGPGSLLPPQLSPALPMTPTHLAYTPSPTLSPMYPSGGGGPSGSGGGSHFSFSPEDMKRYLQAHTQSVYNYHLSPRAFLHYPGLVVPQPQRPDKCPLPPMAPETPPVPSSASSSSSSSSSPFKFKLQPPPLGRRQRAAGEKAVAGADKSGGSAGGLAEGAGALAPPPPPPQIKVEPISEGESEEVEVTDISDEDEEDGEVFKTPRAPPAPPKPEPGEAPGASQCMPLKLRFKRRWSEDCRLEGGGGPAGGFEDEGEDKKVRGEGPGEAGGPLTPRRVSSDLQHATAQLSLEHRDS
Method in brief: as §1

ETV3L = target: T7, ETV3L (Homo sapiens, UniProt Q6ZN32 1-361); settings: protein: recombinant; tags: N-terminal GST; dsDNA, one strand shown
T7 sequence: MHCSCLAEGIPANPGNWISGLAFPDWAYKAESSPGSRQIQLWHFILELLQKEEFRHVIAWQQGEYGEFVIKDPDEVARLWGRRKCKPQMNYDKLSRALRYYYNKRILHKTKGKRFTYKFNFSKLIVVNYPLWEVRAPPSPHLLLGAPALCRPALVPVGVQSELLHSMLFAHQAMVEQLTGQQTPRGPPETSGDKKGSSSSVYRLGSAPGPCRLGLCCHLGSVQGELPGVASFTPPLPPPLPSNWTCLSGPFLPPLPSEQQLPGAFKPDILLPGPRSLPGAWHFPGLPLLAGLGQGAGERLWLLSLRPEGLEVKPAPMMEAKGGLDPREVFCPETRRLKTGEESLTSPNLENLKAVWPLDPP
Method in brief: as §1

ETS2 = target: T8, ETS2 (Homo sapiens, UniProt P15036 1-469); settings: protein: recombinant; tags: N-terminal GST; dsDNA, one strand shown
T8 sequence: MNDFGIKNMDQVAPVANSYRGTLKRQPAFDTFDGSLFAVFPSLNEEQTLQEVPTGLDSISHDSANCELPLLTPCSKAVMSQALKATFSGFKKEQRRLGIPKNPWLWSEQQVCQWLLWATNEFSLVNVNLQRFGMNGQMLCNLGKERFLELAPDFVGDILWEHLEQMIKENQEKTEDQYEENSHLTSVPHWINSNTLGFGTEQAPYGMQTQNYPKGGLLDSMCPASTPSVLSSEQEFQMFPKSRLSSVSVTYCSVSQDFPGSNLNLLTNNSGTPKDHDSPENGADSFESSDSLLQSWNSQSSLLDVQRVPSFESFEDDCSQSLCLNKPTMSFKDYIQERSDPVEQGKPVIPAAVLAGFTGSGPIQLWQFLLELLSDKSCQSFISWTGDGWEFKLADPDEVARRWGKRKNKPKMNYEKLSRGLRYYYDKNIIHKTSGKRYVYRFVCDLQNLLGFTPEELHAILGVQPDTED
Method in brief: as §1

SPDEF = target: T9, SPDEF (Homo sapiens, UniProt O95238 1-335); settings: protein: recombinant; tags: N-terminal GST; dsDNA, one strand shown
T9 sequence: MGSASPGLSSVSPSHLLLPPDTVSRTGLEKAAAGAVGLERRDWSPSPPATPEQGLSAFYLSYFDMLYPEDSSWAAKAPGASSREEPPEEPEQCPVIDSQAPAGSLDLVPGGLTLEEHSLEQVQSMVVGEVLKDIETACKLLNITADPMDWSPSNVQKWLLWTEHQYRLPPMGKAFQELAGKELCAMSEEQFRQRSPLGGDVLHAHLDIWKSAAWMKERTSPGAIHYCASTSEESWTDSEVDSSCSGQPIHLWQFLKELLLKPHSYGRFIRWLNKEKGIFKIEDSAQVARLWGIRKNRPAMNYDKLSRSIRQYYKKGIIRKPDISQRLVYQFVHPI
Method in brief: as §1

ETV7 = target: T10, ETV7 (Homo sapiens, UniProt Q9Y603 1-341); settings: protein: recombinant; tags: N-terminal GST; dsDNA, one strand shown
T10 sequence: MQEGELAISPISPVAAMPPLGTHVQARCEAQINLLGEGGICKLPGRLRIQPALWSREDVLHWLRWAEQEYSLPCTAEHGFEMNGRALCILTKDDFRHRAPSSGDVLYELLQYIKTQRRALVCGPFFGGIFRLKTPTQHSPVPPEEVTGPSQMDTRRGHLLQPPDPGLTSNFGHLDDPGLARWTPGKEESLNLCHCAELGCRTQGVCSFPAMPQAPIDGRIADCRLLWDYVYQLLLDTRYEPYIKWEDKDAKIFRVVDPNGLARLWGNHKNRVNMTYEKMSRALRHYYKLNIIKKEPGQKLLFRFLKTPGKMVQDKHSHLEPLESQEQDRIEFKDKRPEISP
Method in brief: as §1

ELF5 = target: T11, ELF5 (Homo sapiens, UniProt Q9UKW6-2 1-255); settings: protein: recombinant; tags: N-terminal GST; dsDNA, one strand shown
T11 sequence: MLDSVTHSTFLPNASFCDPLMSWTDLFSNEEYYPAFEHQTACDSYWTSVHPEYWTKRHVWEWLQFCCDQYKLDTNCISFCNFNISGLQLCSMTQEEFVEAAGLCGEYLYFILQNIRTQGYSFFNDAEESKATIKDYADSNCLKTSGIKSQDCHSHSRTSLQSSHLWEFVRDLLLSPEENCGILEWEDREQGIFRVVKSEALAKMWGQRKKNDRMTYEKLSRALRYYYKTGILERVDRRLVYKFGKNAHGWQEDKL
Method in brief: as §1

ETV3 = target: T12, ETV3 (Homo sapiens, UniProt P41162-2 1-143); settings: protein: recombinant; tags: N-terminal GST; dsDNA, one strand shown
T12 sequence: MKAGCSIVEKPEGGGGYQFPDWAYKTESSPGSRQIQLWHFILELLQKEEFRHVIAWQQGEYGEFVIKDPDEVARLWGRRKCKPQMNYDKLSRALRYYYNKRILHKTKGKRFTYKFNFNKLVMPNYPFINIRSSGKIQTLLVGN
Method in brief: as §1

ETV6 = ETV6 (Homo sapiens, UniProt P41212 1-452); settings: protein: recombinant; tags: N-terminal GST; dsDNA, one strand shown
Sequence of ETV6 (P41212 whole entry): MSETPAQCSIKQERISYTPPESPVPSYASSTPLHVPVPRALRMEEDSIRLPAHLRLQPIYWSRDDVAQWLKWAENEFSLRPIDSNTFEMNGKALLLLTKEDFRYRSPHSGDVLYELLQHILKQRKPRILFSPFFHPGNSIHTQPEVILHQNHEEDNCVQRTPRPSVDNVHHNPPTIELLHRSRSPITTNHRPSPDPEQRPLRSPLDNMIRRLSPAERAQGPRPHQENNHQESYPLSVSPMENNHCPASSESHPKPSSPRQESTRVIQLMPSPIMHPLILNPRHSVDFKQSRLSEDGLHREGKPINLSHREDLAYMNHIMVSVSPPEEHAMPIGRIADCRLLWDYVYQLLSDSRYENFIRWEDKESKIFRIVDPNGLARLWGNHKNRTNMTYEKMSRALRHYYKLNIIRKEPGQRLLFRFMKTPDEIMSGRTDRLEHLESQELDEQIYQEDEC
Method in brief: as §1

Sequence: CTTGAT
- binding signal (FEV): 1.38 fold enrichment (6-mer frequency, TF over GST control)
- binding signal (ETV5): 1.43 fold enrichment (6-mer frequency, TF over GST control)
- binding signal (HSF1): 1.44 fold enrichment (6-mer frequency, TF over GST control)
- binding signal (SPIC): 1.41 fold enrichment (6-mer frequency, TF over GST control)
- binding signal (ELF4): 1.43 fold enrichment (6-mer frequency, TF over GST control)
- binding signal (ELK4): 1.43 fold enrichment (6-mer frequency, TF over GST control)
- binding signal (ETV2): 1.43 fold enrichment (6-mer frequency, TF over GST control)
- binding signal (ELF3): 1.38 fold enrichment (6-mer frequency, TF over GST control)
- binding signal (CRX): 1.57 fold enrichment (6-mer frequency, TF over GST control)
- binding signal (ETV1): 1.29 fold enrichment (6-mer frequency, TF over GST control)
- binding signal (ERF): 1.47 fold enrichment (6-mer frequency, TF over GST control)
- binding signal (ETV3L): 1.42 fold enrichment (6-mer frequency, TF over GST control)
- binding signal (ETS2): 1.35 fold enrichment (6-mer frequency, TF over GST control)
- binding signal (SPDEF): 1.34 fold enrichment (6-mer frequency, TF over GST control)
- binding signal (ETV7): 1.28 fold enrichment (6-mer frequency, TF over GST control)
- binding signal (ELF5): 1.39 fold enrichment (6-mer frequency, TF over GST control)
- binding signal (ETV3): 1.35 fold enrichment (6-mer frequency, TF over GST control)
- binding signal (ETV6): 1.24 fold enrichment (6-mer frequency, TF over GST control)
